Screening data as filed in PubChem BioAssay.
esBAF inh: Bmi1 luciferase reporter increase in mESCs, primary screen, esBAF inhibitor project, mouse ES cells, Bmi1 luciferase knock-in, single point. reporter increase, % at 12.5 µM. 24 h; 100% = twice the neutral-well signal. actives 2% (n = 350,000); in the data active = activation above about 40%; inconclusive = no clear call, values can overlap the other calls;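 note: 0% = median of the plate's neutral control wells and 100% = double that signal; a rise in the Bmi1 reporter signal indicates esBAF inhibition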
Wnt act: Wnt/beta-catenin pathway activators, primary screen, cell-based, plate reader, single point. Wnt/beta-catenin reporter cell assay, activator. activation, % at 9.35 µM. actives 1.2% (n = 300,000). AID 743398, 2014; in the data active = activation above about 30%, passing the limit was not always enough; inconclusive = no clear call, values can overlap the other calls;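 note: 0% = neutral control wells and 100% = positive control wells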
MITF TRPM1 HTS: activators of MITF-driven TRPM1 promoter reporter, primary screen, cell-based, SK-MEL-5, luciferase, single point; SK-MEL-5 TRPM1-promoter luciferase, 24 h; % of positive control, neutral wells = 0; activation, % at 12.5 µM; actives 0.75% (n = 300,000); AID 588334, 2011;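 active = mean activation of at least 80% with every replicate also reaching 80%; inconclusive = mean reaches 80% but some replicate falls short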;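 note: 0% = neutral control wells and 100% = parthenolide positive control wells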
FXN GAA850 act: FXN promoter activators, primary screen, cell-based, luciferase luminescence, HEK293 lucGAA850; actives 0.56% (n = 360,000); AID 540364, 2011; activation, % at 6 µM; HEK293 lucGAA850 FXN promoter luciferase reporter, 24 h; percent of 10 µM SAHA response;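 active = activation above the average of all compounds screened plus 3 SD, cutoff fixed separately per campaign, cut at about 7.5% in these data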;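 note: 0% = DMSO wells and 100% = 10 µM SAHA wells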
* hit, by the source's call; ? = inconclusive; . = no result shown; ! = not active in a repeat. In the library only some 2.8% were active in any assay of this set; here they are far more common.

SMILES	esBAF inh	Wnt act	MITF TRPM1 HTS	FXN GAA850 act
COc1ccccc1NC(=O)C(=O)Nc1ccccn1	35	36*	47	1
Cc1noc(C)c1CSc1nc2ccccc2[nH]1	-8	-2	4	1
NC(=O)N/N=C/c1ccccc1OC(=O)c1cc2ccccc2oc1=O	31	9	20	5
CCC(=O)N(C)C[C@H]1Oc2cc(-c3cccc(F)c3)ccc2S(=O)(=O)N([C@H](C)CO)C[C@H]1C	-2	.	.	.
C[C@H](CO)N1C[C@H](C)[C@H](CN(C)C(=O)Nc2ccc3c(c2)OCO3)OCc2ccccc2-c2c(n(C)c3ccccc23)C1=O	93*	.	.	.
Cc1cccc(-c2nnc(-c3cccc4ccccc34)o2)c1	39	51*	13	6
O=C(CSc1ccccc1)Nc1nccs1	.	-3	-1	3
COc1ccccc1Nc1nc(C)cs1	16	0	89*!	1
COc1ccc(/C=C(/C#N)c2cccnc2)cc1OC	5	-4	7	2
CCOC(=O)CN1C(=O)S/C(=C/c2ccc(C)o2)C1=O	12	0	13	2
O=C(CC1CCCCC1)Nc1ccc(-c2ccc3nncn3n2)cc1	.	-4	-6	3
COc1cccc(-c2cnc(C(O)c3ccc(F)cc3)[nH]2)c1 (stereo unspecified)	56*	2	.	0
Cc1ccc(S(=O)(=O)NC2c3cccc4cccc(c34)C2Sc2ncccn2)cc1 (stereo unspecified)	.	-5	5	4
O=C(/C=C/c1ccccc1)c1ccc2c(c1)OCCCCO2	.	15	91*	5
O=C(COc1ccc2ccccc2c1)N1CCN(c2ccccc2)CC1	-5	-1	-11	2
COc1ccc(NC(=O)N[C@@H]2CC[C@@H](CCn3cc(-c4ccccc4F)nn3)O[C@@H]2CO)cc1	3	.	.	.
COc1cc(C)ccc1OCc1cc(C(=O)NC2CCOCC2)no1	47*	-2	.	3
COc1ccccc1NC(=O)CCC(=O)Nc1nnc(C2CCCCC2)s1	2	34*	-3	0
COc1ccc(C2=NN(C(=O)CN3CCOCC3)C(c3nc4ccccc4[nH]3)C2)cc1 (stereo unspecified)	59*	?	35	6
O=C(C[C@H]1CC[C@@H]2[C@H](COC[C@@H](O)CN2Cc2cccc(C(F)(F)F)c2)O1)NCCc1ccncc1	-1	.	.	.
CC(C)C(=O)Nc1ccc2c(c1)C(=O)N(C)[C@@H]1CC[C@H](CC(=O)Nc3ccccc3)O[C@H]1CO2	-3	.	.	.
CC=Cc1ccc2n(c1=O)C[C@H]1[C@H](CO)[C@@H](C(=O)NCCC)N(CC3CCCC3)[C@@H]21 (mixture of isomers)	2	.	.	.
COc1ccccc1-c1cnc2c(c1)C(=O)N([C@@H](C)CO)C[C@H](C)[C@H](CN(C)Cc1ccc(F)cc1)O2	-3	.	.	.
CCCNC(=O)C[C@H]1CC[C@H]2[C@@H](COc3ccc(NC(=O)NC(C)C)cc3C(=O)N2C)O1	-1	.	.	.
CCc1c(C(=O)NCCc2cccc(C)c2)[nH]c(C)c1C(C)=O	10	2	10	-1
SMILES	esBAF inh	Wnt act	MITF TRPM1 HTS	FXN GAA850 act
N#C/C(=C\Nc1ccc2c(c1)OCCO2)c1nc2ccccc2[nH]1	44*	.	77	0
O=C(Nc1nnc(Cc2ccc(Cl)cc2)s1)c1cccs1	29	.	.	0
COc1ccccc1NNC(=O)c1cc(C(C)(C)C)nn1Cc1ccccc1	.	54*	.	0
Brc1ccccc1-c1nc2c3ccccc3ncn2n1	49*	39*	48	4
O=C(COc1ccc2ccccc2c1)N1CCCC1	26	36*	45	3
CCn1cnc2cc(NCc3ccc(C)cc3)ccc21	?	.	119*	1
COc1ccc(-c2csc(N3CCOCC3)n2)cc1OC	58*	17	71	6
O=c1c2ccccc2oc2cc(NCCCn3ccnc3)ccc12	3	11	?	5
O=C(Nc1ccc(O)cc1)c1c(O)c2c([nH]c1=O)CCCC2	.	21	86*	6
N#C/C(C(=O)NCc1ccco1)=C1/SC(Cc2ccc(Cl)cc2)C(=O)N1c1ccccc1 (stereo unspecified)	-1	1	.	3
C[C@@H]1CN([C@@H](C)CO)C(=O)Cc2cc(NC(=O)CCN3CCOCC3)ccc2O[C@@H]1CN(C)Cc1ccccc1	8	.	.	.
